Data reported in PubChem BioAssay (NCATS).
Records with an inconclusive call do not appear. The source made the active and inactive calls. Calls follow the shape of the dose curve; as a rule, active = well fitted inhibition curve with a large enough effect; inconclusive = small, poorly fitted or top-dose-only effect; inactive = flat fitted curve, though single readings scatter.

Assay: qHTS for Inhibitors of Plasmodium falciparum (7G8) proliferation (AID 504316);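 also: 0% = DMSO vehicle and -100% = 0.29 µM artemisinin full kill; nearly all actives have a fitted effect of over 65% in size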
Conditions: P. falciparum 7G8 in erythrocytes, SYBR Green DNA, 72 h; series mostly up to 6.7 µM; activity change, negative = inhibition: at the top concentration
Procedure, shortened: (§1)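 Erythrocytes infected with P. falciparum line (0.3% parasitemia, 2.5% hematocrit final) incubated with compounds 72 h at 37 °C, 5% CO2; SYBR Green lysis buffer added, fluorescence read next day. Normalized to 0.29 uM artemisinin and DMSO.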

Row | SMILES | activity change, negative = inhibition | Potency
1 | COC(=O)N[C@@H](c1cccc(C)c1)[C@]1(C(C)=O)CCCC1=O | 9.54% (inactive) | –
2 | CCN1C(=O)N[C@@H](c2ccco2)C(C(C)=O)=C1C | 3.74% (inactive) | –
3 | CCOC(=O)CN1C(=O)N[C@@H](c2ccco2)C(C(=O)OC)=C1C | -0.545% (inactive) | –
4 | CC1(OC(=O)CCc2ccccc2)C(=O)C=C2C=C(c3ccc(C#N)cc3)N(C3CCCCC3)C=C2C1=O (stereo not drawn) | -0.0576% (inactive) | –
5 | COC/C=C/C1=CC2=CC(=O)C(C)(OC(=O)c3cnc4ccccc4n3)C(=O)C2=CN1c1ccc(CO)cc1 (stereo not drawn) | 1.21% (inactive) | –
6 | CCN1C(=O)N[C@@H](CCc2ccccc2)C(C(C)=O)=C1C | -1.52% (inactive) | –
7 | CCOC(=O)C=CCCCC=CC(=O)c1ccccc1 | -13.3% (inactive) | –
8 | COC(=O)C1=C(C(=O)OC)[C@@H]2Nc3ccccc3[C@@]23C[C@@H](C(=O)OC)N(C(=O)NC2CCCC2)C3=N1 | 9.42% (inactive) | –
9 | COC/C=C/C1=CC2=CC(=O)C(C)(OC(=O)c3cnc4ccccc4n3)C(=O)C2=CN1CCc1c[nH]c2ccccc12 (stereo not drawn) | -5.31% (inactive) | –
10 | CCCCC1=CC2=CC(=O)C(C)(OC(=O)CC)C(=O)C2=CN1C(CO)CO (stereo not drawn) | -1.68% (inactive) | –
11 | CCN(CC)CCCN1C=C2C(=O)C(C)(OC(=O)CCC(=O)OC)C(=O)C=C2C=C1C1CC1 (stereo not drawn) | -2.33% (inactive) | –
12 | CCN1C(=O)N[C@@H](c2ccccc2)C(C(=O)OC)=C1C | 5.34% (inactive) | –
13 | COC(=O)C1=C(C(=O)OC)[C@@H]2N(Cc3ccccc3)c3ccccc3[C@@]23C[C@@H](C(=O)OC)N(C(C)=O)C3=N1 | -0.773% (inactive) | –
14 | CCOC(=O)CN1C(=O)N[C@@H](c2ccco2)C(C(C)=O)=C1C | 2.31% (inactive) | –
15 | COC(=O)[C@@H]1[C@H](CCc2ccccc2)NC(=O)N(Cc2ccccc2)[C@@H]1C | -11.9% (inactive) | –
16 | COC(=O)C1=C(C(=O)OC)[C@@H]2N(C)c3ccc(OC)cc3[C@@]23C[C@@H](C(=O)OC)N(C(=O)C2CCC2)C3=N1 | -3.51% (inactive) | –
17 | COCC(=O)N1CCc2nc(-c3ccc(OC)cc3C)c3c(c2C1)CO[C@@H](c1ccccc1)C3 | -7.2% (inactive) | –

Row | SMILES | activity change, negative = inhibition | Potency
18 | COC(=O)C1=C(C(=O)OC)[C@@H]2N(C)c3ccccc3[C@@]23C[C@@H](C(=O)OC)N(C(=O)CC(C)C)C3=N1 | 0.0838% (inactive) | –
19 | COC/C=C/C1=CC2=CC(=O)C(C)(OC(=O)c3cnc4ccccc4n3)C(=O)C2=CN1CCc1ccccn1 (stereo not drawn) | 5.97% (inactive) | –
20 | CC(=O)[C@@H]1[C@@H](C)N(Cc2ccccc2)C(=O)N[C@H]1c1cccc(C(F)(F)F)c1 | – | inactive
21 | COC(=O)C1=C(C(=O)OC)[C@@H]2Nc3ccccc3[C@@]23C[C@@H](C(=O)OC)N(S(=O)(=O)c2ccc(C)cc2)C3=N1 | -4.71% (inactive) | –
22 | CC1(OC(=O)CCc2ccccc2)C(=O)C=C2C=C(c3ccc(C#N)cc3)N(CCN3CCOCC3)C=C2C1=O (stereo not drawn) | 2.13% (inactive) | –
23 | CCOC(=O)CN1C(=O)N[C@@H](c2ccccc2)[C@H](C(=O)OC)[C@H]1C | 6.13% (inactive) | –
24 | CCCCC1=CC2=C(c3ccco3)C(=O)C(C)(OC(=O)c3ccc(OC)cc3)C(=O)C2=CN1c1ccccc1 (stereo not drawn) | – | inactive
25 | C=CC1=C2C=C(C3CC3)N(CCCN(CC)CC)C=C2C(=O)C(C)(OC(=O)c2ccco2)C1=O (stereo not drawn) | 0.362% (inactive) | –
26 | CCOC(=O)CN1C(=O)N[C@@H](c2cccc(F)c2)C(C(=O)OC)=C1C | 1.8% (inactive) | –
27 | CCOC(=O)NN=C1C[C@@H](O)[C@@H](O)[C@@H]2[C@H]3C(=O)N([C@@H](C)c4ccccc4)C(=O)[C@@H]3CC[C@@H]12 | 11% (inactive) | –
28 | COC(=O)C1=C(C)N(Cc2ccccc2)C(=O)N[C@H]1CCc1ccccc1 | -0.88% (inactive) | –
29 | COC(=O)C1=C(C(=O)OC)[C@@H]2N(C)c3ccccc3[C@@]23C[C@@H](C(=O)OC)N(S(=O)(=O)c2ccc(C#N)cc2)C3=N1 | -11% (inactive) | –
30 | COC(=O)C1=C(C(=O)OC)[C@@H]2N(C)c3ccccc3[C@@]23C[C@@H](CO)N=C3N1 | -0.363% (inactive) | –
31 | C[C@H]1Cc2c(-c3ccccc3)nc3c(c2CO1)CN(S(=O)(=O)c1ccc(C#N)cc1)CC3 | -15.9% (inactive) | –
32 | COC/C=C/C1=CC2=CC(=O)C(C)(OC(=O)c3cnc4ccccc4n3)C(=O)C2=CN1CCN1CCOCC1 (stereo not drawn) | -4.71% (inactive) | –
33 | COc1ccc(N2C=C3C(=O)C(C)(OC(=O)CCc4ccccc4)C(=O)C=C3C=C2c2ccc(C#N)cc2)cc1 (stereo not drawn) | 1.21% (inactive) | –

Assay: qHTS for Inhibitors of Plasmodium falciparum (HB3) proliferation (AID 504318); also: nearly all actives have a fitted effect of over 60% in size; also: potency is read from the fitted curve at half-maximal effect;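 as to activity change, negative = inhibition: 0% = DMSO vehicle and -100% = artemisinin control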
Conditions: P. falciparum HB3 in erythrocytes, SYBR Green DNA, 72 h; series mostly up to 7.21 µM; activity change, negative = inhibition: at the top concentration
Procedure, shortened: as §1

Row | SMILES | activity change, negative = inhibition | Potency
34 | COCCN1C(=O)N(C)[C@@H](c2ccccc2)C(C(C)=O)=C1C | -9.35% (inactive) | –
35 | COC(=O)C1=C(C(=O)OC)[C@@H]2N(Cc3ccccc3)c3ccccc3[C@@]23C[C@@H](C(=O)OC)N(C(=O)C2CCC2)C3=N1 | -2.21% (inactive) | –
36 | COC/C=C/C1=CC2=CC(=O)C(C)(OC(=O)c3cnc4ccccc4n3)C(=O)C2=CN1c1ccc(CO)cc1 (stereo not drawn) | 2.27% (inactive) | –
37 | COC(=O)CCCC1=CC2=C(c3ccccc3)C(=O)C(C)(OC(=O)C3CCCC3)C(=O)C2=CN1CCc1ccccn1 (stereo not drawn) | -10.3% (inactive) | –
38 | CCCCC1=CC2=CC(=O)C(C)(OC(=O)CC)C(=O)C2=CN1C(CO)CO (stereo not drawn) | 1.91% (inactive) | –
39 | CCN(CC)CCCN1C=C2C(=O)C(C)(OC(=O)CCC(=O)OC)C(=O)C=C2C=C1C1CC1 (stereo not drawn) | -0.686% (inactive) | –
40 | COC(=O)C1=C(C(=O)OC)[C@@H]2N(Cc3ccccc3)c3ccccc3[C@@]23C[C@@H](C(=O)OC)N(C(C)=O)C3=N1 | 4.15% (inactive) | –
41 | CCOC(=O)CN1C(=O)N[C@@H](c2ccco2)C(C(C)=O)=C1C | -3.47% (inactive) | –
42 | COC(=O)[C@@H]1[C@H](CCc2ccccc2)NC(=O)N(Cc2ccccc2)[C@@H]1C | 1.35% (inactive) | –
43 | COCC(=O)N1CCc2nc(-c3ccc(OC)cc3C)c3c(c2C1)CO[C@@H](c1ccccc1)C3 | -0.913% (inactive) | –
44 | COC(=O)C1=C(C(=O)OC)[C@@H]2N(C)c3ccccc3[C@@]23C[C@@H](C(=O)OC)N(C(=O)CC(C)C)C3=N1 | -1.16% (inactive) | –
45 | COC(=O)C1=C(C)N(Cc2ccccc2)C(=O)N[C@H]1c1ccco1 | 3.11% (inactive) | –
46 | COC(=O)CCC(=O)OC1(C)C(=O)C=C2C=C(C3CC3)N(Cc3ccccc3)C=C2C1=O (stereo not drawn) | 2.12% (inactive) | –
47 | COC(=O)C1=C(C)N(Cc2ccccc2)C(=O)NC1c1ccco1 (stereo not drawn) | 2.48% (inactive) | –
48 | CCCCC1=CC2=C(c3ccco3)C(=O)C(C)(OC(=O)c3ccc(OC)cc3)C(=O)C2=CN1c1ccccc1 (stereo not drawn) | -0.837% (inactive) | –
49 | COC(=O)C1=C(C)N(Cc2ccccc2)C(=O)N[C@H]1CCc1ccccc1 | 2.08% (inactive) | –
50 | COC(=O)C1=C(C(=O)OC)[C@@H]2N(C)c3ccccc3[C@@]23C[C@@H](CO)N=C3N1 | 5.03% (inactive) | –
51 | CCCC[C@]12Cc3c(ccc4ccccc34)[C@H](O1)C1=C(O2)C(=O)c2ccccc2C1=O | – | 1.51 µM (active)
52 | COC/C=C/C1=CC2=CC(=O)C(C)(OC(=O)c3cnc4ccccc4n3)C(=O)C2=CN1CCN1CCOCC1 (stereo not drawn) | 1.82% (inactive) | –
53 | COc1ccc(N2C=C3C(=O)C(C)(OC(=O)CCc4ccccc4)C(=O)C=C3C=C2c2ccc(C#N)cc2)cc1 (stereo not drawn) | -0.948% (inactive) | –
